Screens from PubChem.
An excerpt weighted towards active compounds, which were near 4.1% of everything screened.
DAX1 inh-1: DAX1 (NR0B1) inhibitors, primary screen, cell-based, HEK293, Gal4-DAX1, luciferase luminescence. HEK293 Gal4-DAX1 luciferase reporter. inhibition, % at 6.75 µM. 0.99% of 340,000 active. AID 504766, 2011;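 active = inhibition above the mean over all tested compounds plus 3 SD, cut at about 4.2% in these data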;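 also: 0% = DAX1-transfected cells with DMSO and 100% = empty-vector control cells with DMSO; inhibition shows as a rise in luminescence from relieved DAX1 repression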
Target sequence (P51843 207-470 limits assumed): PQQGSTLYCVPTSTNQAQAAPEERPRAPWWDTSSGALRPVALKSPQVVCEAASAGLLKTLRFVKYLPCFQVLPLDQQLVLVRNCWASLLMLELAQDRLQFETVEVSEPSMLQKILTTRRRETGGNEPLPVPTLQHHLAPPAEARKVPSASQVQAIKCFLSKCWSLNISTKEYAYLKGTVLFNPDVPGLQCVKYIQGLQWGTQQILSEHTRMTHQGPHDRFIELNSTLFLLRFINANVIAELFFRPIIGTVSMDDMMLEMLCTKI
DAX1 inh-2: DAX1 (NR0B1) inhibitors on StAR promoter, primary screen, cell-based, luminescence, SF-1 (NR5A1), full-length DAX-1. HEK293T StAR-luciferase reporter, SF-1/DAX-1 repression relief. inhibition, % at 6.8 µM. 1.1% of 370,000 active. AID 652010, 2013;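 active = inhibition above the mean over all tested compounds plus 3 SD, cut at about 3.6% in these data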;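 also: 0% = DAX-1 cells with DMSO and 100% = cells lacking DAX-1 with DMSO; higher inhibition means more luminescence from relief of DAX-1 repression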
hgDAF-12 ag: H. glycines DAF-12 receptor agonists, primary screen, cell-based, luminescence, HEK293, GAL4 fusion, UAS-luciferase | 1.8% of 370,000 active | Nuclear hormone receptor DAF-12 (Heterodera glycines), GAL4 fusion | HEK293 GAL4-hgDAF12 UAS-luciferase reporter, agonist luminescence; normalized to butyrate control | activation, % at 6.8 µM;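 active = activation above a cutoff set at the mean of all screened compounds plus 3 SD, cut at about 10% in these data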;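 also: 0% = DMSO wells and 100% = sodium butyrate wells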
hcDAF12 agonist: H. contortus DAF-12 nuclear receptor activators, primary screen, cell-based, luminescence, HEK293, lit1-tk-luc reporter | HEK293 hcDAF-12 lit1-tk-luc reporter; 0% DMSO, 100% Δ7-dafachronic acid | activation, % at 6.8 µM | 1.4% of 370,000 active | AID 652067, 2013;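 active = activation above the mean of all tested compounds plus 3 SD, cut at about 5.5% in these data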;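 also: 100% = response to 3 µM Δ7-dafachronic acid high control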
ssDAF12 agonist: S. stercoralis DAF-12 nuclear receptor activators, primary screen, cell-based, luminescence, HEK293, GRIP1 co-expression, lit1-tk-luc | Nuclear hormone receptor DAF-12 (Strongyloides stercoralis) | HEK293 ssDAF-12/GRIP1 lit1-tk-luc reporter; % of 3 µM dafachronic acid response | activation, % at 6.8 µM | 1% of 370,000 active;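 active = activation above the mean over all tested compounds plus 3 SD, cut at about 0.9% in these data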;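 also: 0% = DMSO-only wells and 100% = 3 µM delta7-dafachronic acid wells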
DAX1 conf: DAX1 (NR0B1) inhibitors relieving SF-1 repression, confirmation, cell-based, luminescence, HEK293T, full-length DAX-1, SF-1 activated StAR promoter; shares compounds with DAX1 inh-2; AID 652134, 2013; 87% of 2,400 active; HEK293T StAR-promoter luciferase reporter, SF-1/DAX-1 repression; inhibition, % at 6.8 µM;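 active = inhibition above the average of every tested compound plus 3 SD, cut at about 3.8% in these data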;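 also: 0% = DAX-1 cells with DMSO and 100% = no DAX-1 control cells with DMSO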
SF1 mutant ctr: StAR reporter signal changes without DAX1, counter-screen for DAX1 inhibitor project, cell-based, luminescence, AF-2 mutant SF-1, transactivation | shares compounds with DAX1 inh-2 | inhibition, % at 6.8 µM | AID 652136, 2013 | 78% of 2,400 active | HEK293 StAR-luciferase, SF-1 AF2 mutant;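 active = inhibition above the mean of all tested compounds plus 3 SD, cut at about 3% in these data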;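 also: 0% = DAX-1 transfected cells with DMSO and 100% = cells without DAX-1 with DMSO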
LXRb hcDAF ctr: LXR agonists, Gal4 luciferase reporter, confirmation, counter-screen for hcDAF-12 agonist project, cell-based, luminescence, HEK293, H. contortus campaign | shares compounds with hcDAF12 agonist | HEK293 Gal4-LXR tk-luc reporter, 24 h; normalized: DMSO 0%, positive control 100% | activation, % at 6.8 µM | 3,400 tested, under 10 active | AID 743027, 2013;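 active = mean percent activation of the reporter above a cutoff set as the average over tested compounds plus their standard deviation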
Target sequence (P55055 whole entry, looked up, the tested form may be a part): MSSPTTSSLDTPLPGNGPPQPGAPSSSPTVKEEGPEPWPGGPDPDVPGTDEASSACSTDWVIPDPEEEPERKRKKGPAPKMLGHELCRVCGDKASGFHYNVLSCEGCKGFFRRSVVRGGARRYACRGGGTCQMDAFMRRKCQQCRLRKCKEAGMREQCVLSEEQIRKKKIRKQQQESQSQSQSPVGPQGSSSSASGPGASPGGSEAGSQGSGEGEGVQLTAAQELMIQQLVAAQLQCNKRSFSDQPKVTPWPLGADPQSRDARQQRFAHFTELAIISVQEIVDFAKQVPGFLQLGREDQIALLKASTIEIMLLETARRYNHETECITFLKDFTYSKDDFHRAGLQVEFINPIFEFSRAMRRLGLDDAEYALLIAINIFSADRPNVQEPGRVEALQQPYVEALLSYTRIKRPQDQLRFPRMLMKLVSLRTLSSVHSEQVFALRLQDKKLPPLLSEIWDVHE
hcDAF12 ag: H. contortus DAF-12 receptor agonists, confirmation, cell-based, luminescence, HEK293, lit1-tk-luc, triplicate. shares compounds with hcDAF12 agonist. HEK293 hcDAF-12 lit1-tk-luc reporter; % of Δ7-dafachronic acid response. activation, % at 6.8 µM. 61% of 3,400 active;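 active = mean activation across triplicate tests above the threshold derived from the earlier primary screen, cut at about 5.5% in these data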;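 also: 0% = DMSO only wells and 100% = 3 µM Δ7-dafachronic acid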
hgDAF12 ag: H. glycines DAF-12 receptor agonists, confirmation, cell-based, luminescence, HEK293, GAL4-LBD fusion | shares compounds with hgDAF-12 ag | HEK293 GAL4-hgDAF12 luciferase reporter, agonist mode; percent of butyrate response | activation, % at 6.8 µM | 80% of 3,300 active;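 active = mean activation over triplicate wells above the hit cutoff derived from the earlier primary screen, cut at about 11% in these data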;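 also: 0% = DMSO low control and 100% = 2 mM sodium butyrate high control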
LXRb DAF12 ctr: LXR agonists, Gal4 luciferase reporter, confirmation, counter-screen for hgDAF-12 agonist project, cell-based, luminescence, HEK293, H. glycines campaign | AID 743051, 2013 | activation, % at 6.8 µM | 3,300 tested, under 10 active | shares compounds with hgDAF-12 ag | 24 h;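 active = mean activation of the triplicate above a set limit carried over from the primary screen, none filed active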
* marks the source's active call; other numbers are inactive results; · = no result given.

SMILES | DAX1 inh-1 | DAX1 inh-2 | hgDAF-12 ag | hcDAF12 agonist | ssDAF12 agonist | DAX1 conf | SF1 mutant ctr | LXRb hcDAF ctr | hcDAF12 ag | hgDAF12 ag | LXRb DAF12 ctr
CC(C)(C)NC(=O)C(c1ccncc1)n1c(-c2ccc(C(F)(F)F)cc2)nc2ccccc21 (stereo not drawn) | · | 11* | 17* | 9.2* | 1.4* | 11* | 7.9* | 1 | 5 | 17* | 1
CCOc1ccc(/C=N/NC(=O)CC(=O)NCc2ccccc2)cc1 | 0 | 0 | -1 | -2 | -1 | · | · | · | · | · | ·
CCN(CC)c1ccc(/C=N/NC(=O)OC)c(O)c1 | 0 | 0 | 2 | -1 | -1 | · | · | · | · | · | ·
CCOC(=O)CSc1nc2cc(C)cc(C)c2cc1C#N | 0 | 0 | -1 | -1 | -1 | · | · | · | · | · | ·
Cc1cc(C)n2nc(Nc3ccccc3)cc2n1 | 1 | 1 | 2 | 7.2* | 0 | · | · | 0 | 11* | · | ·
CNC(=S)Nc1ccc([N+](=O)[O-])cc1C | 0 | 0 | -2 | -2 | -2 | · | · | · | · | · | ·
CCC(=O)Nc1ccc(/C(C)=N/NC(=O)c2c(Br)c(C)nn2C)cc1 | 1 | 0 | 0 | 0 | -1 | · | · | · | · | · | ·
Cc1ccc(C(C#N)=Cc2ccc3c(c2)OCO3)cc1 | 4 | 6.8* | 18* | 5 | 1 | 11* | 5.0* | · | · | 21* | 1
CC1CCCCC12NC(=O)N(CC(=O)NCc1cccs1)C2=O (stereo not drawn) | 0 | 1 | -1 | -1 | -2 | · | · | · | · | · | ·
C/C(=N\NC(=O)c1ccoc1C)c1cccnc1 | 4 | 5.5* | 14* | 5 | 0 | 2 | 2 | · | · | 3 | 0
COc1cccc(NC(=O)NC2CCCCN(Cc3ccccc3C)C2=O)c1 (stereo not drawn) | · | -3 | -2 | -4 | -2 | · | · | · | · | · | ·
Cc1ccc2cc3c(N)c(C(=O)N4CCOCC4)sc3nc2c1 | 5.1* | 5.6* | 16* | 6.2* | 1.0* | 12* | 5.9* | · | · | 1 | 0
COCC(=O)Nc1c(C(=O)Nc2ccc3c(c2)OCCO3)oc2ccccc12 | 1 | 4.6* | 17* | 3 | -1 | 8.6* | 5.9* | · | · | 18* | 1
CCCCc1c(-c2ccccc2OC)ncn1C1CCCCC1 | · | 0 | 4 | -2 | -1 | · | · | · | · | · | ·
COC(=O)C1CN(CCc2ccccc2)CCS(=O)(=O)N1Cc1ccccc1F (stereo not drawn) | · | -1 | 0 | -3 | -1 | · | · | · | · | · | ·
CC(C)n1nnnc1C1(C)CN(S(C)(=O)=O)CC(=O)N1Cc1cccc(C(F)(F)F)c1 (stereo not drawn) | · | -1 | 0 | 0 | -1 | · | · | · | · | · | ·
O=S1(=O)c2ccc(Br)cc2OC[C@H](c2ccccc2)N1Cc1ccccc1 | · | 0 | 1 | -1 | 0 | · | · | · | · | · | ·
CCC(=O)Nc1ccc(OCc2nc3ccccc3s2)cc1 | 2 | 9.4* | 20* | 11* | 2.5* | 15* | 7.7* | 1 | 11* | 16* | 1
CCN=C1NN=C(c2c[nH]c3ccccc23)CS1 | 1 | 4.9* | 15* | 11* | 3.7* | 12* | 5.8* | 1 | 12* | 20* | 1
Cc1cc(NS(=O)(=O)c2ccc(NC(=O)CSc3nnc(-c4ccncc4)n3-c3ccccc3)cc2)nc(C)n1 | · | 1 | 0 | -4 | -2 | · | · | · | · | · | ·
Cc1ccc(C(=O)Nc2nccs2)cc1 | 2 | 6.6* | 12* | 12* | 2.4* | 10.0* | 6.4* | 1 | 14* | · | ·
O=C(O)c1cc(N/N=C/c2c[nH]c3ccccc23)ccc1Cl | 2 | 0 | 2 | 8.6* | 3.2* | · | · | 0 | 10* | · | ·
Oc1ccccc1-c1cc(-c2ccccc2Cl)[nH]n1 | 1 | 8.6* | 25* | 19* | 4.0* | 19* | 11* | 2 | 15* | 27* | 1
CCOC(=O)[C@@]12CCC3=C1N(CCC3)C(=O)[C@H](CC(=O)N1CCCC1)C2 | · | 0 | -1 | -1 | -1 | · | · | · | · | · | ·
COc1ccccc1C(=O)Nc1ccc(N2CCN(C(C)=O)CC2)cc1 | 0 | 0 | 0 | -1 | -2 | · | · | · | · | · | ·
C/C(=N\NC(=O)c1cccs1)c1ccc(C(=O)O)s1 | 2 | 8.0* | 15* | 7.0* | 0 | -1 | -1 | 0 | 1 | 7 | 0
CC(C)(C)c1ccc(C(=O)Nc2cnccn2)cc1 | -1 | 5.3* | 10 | 6.7* | 0 | 14* | 7.3* | 1 | 5 | · | ·
Cc1cccc(C)c1Nc1nc2ccccc2o1 | -1 | 0 | -2 | -1 | 0 | · | · | · | · | · | ·
Clc1ccc(-n2c(SCc3cccc4ccccc34)nnc2-c2ccco2)cc1 | · | -1 | 0 | -4 | -2 | · | · | · | · | · | ·
CN(C)c1ccc(C=Cc2cnccn2)cc1 | -1 | 6.7* | 18* | 5 | 0 | 16* | 9.8* | · | · | 16* | 1
